# According to PubChem BioAssay (NCI):
# This is part of a sample that, as a whole, favours compounds with a hit. Of some 79,000 tested, about 15% had one in any assay. Unmarked numbers belong to inactive results. Active and inactive are the calls of the source. Cut-off read from the data, not from the text of the source: active = growth inhibition above about 70%; inactive = the rest.
# Assay: NCI Yeast Anticancer Drug Screen. Data for the rad50 strain (AID 155);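 note: 0% = growth of vehicle-only cultures of the same strain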
# Settings: S. cerevisiae rad50 strain growth inhibition; at 50.0 µM; active compounds read high
# How it was run: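 DNA repair mutant yeast, compound exposure, growth read-out; inhibition is taken relative to vehicle.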
row,Compound,growth inhibition
1,N#CC(C(=O)/C(=N\Nc1nc(=S)[nH]n1N)C(C#N)c1ccc(Cl)cc1)c1ccc(Cl)cc1 (stereo not given),-13.3%
2,CCOC(=O)C(CC)C1=CCCCC1 (stereo not given),-21%
3,CCn1c(SCC(=O)N/N=C/c2ccccc2)nc2ccccc2c1=O,5.65%
4,Cc1cc2c(cc1N)C(C)(C)CCC2(C)C,-4.65%
5,CS(=O)(=O)Nc1nc2ccccc2c(=O)o1,-50.8%
6,Cc1csc(=NCc2cccnc2)n1C,14.7%
7,C/C(=N\NC(=S)N1CCCCCC1)c1nccs1,3.95%
8,CC(=O)OCC1OC(n2cnc3c(N)ncnc32)C(O)C1O (stereo not given),-3.7%
9,C/C(=C1\SC(=S)N(C2OC(CO)C(O)C(O)C2O)C1=O)c1ccco1 (stereo not given),-14%
10,Clc1ccc(Nc2ncnc3oc(-c4ccccc4)c(-c4ccccc4)c23)cc1,6.7%
11,N#C/C(=N\NC(=O)c1cccc(C(=O)N/N=C(\C#N)c2ccccc2Cl)n1)c1ccccc1Cl,-0.95%
12,CC[C@@]12CCC(=S)N(CCSc3ccccc3)[C@@H]1c1c(n(S(=O)(=O)c3ccc(OC)cc3)c3ccccc13)CC2,-38%
13,CN(C)C1=Nc2ccccc2C(=S)N2CSCC12 (stereo not given),-29%
14,c1ccc(N=C(c2ccccc2)c2ccccc2)cc1,9.25%
15,CCC1(C)N=C(N)Nc2nc3cc(C)c(C)cc3n21 (stereo not given),15.2%
16,Nc1ccc(S(=O)(=O)Nc2ccccn2)cc1,-2.2%
17,Nc1ncnc2c1ncn2-c1ccc(N(CCO)CCO)cc1,5.5%
18,CCN(CC)CCOc1cccc(O)c1,-5.95%
19,CSc1ccc([C@@H](O)[C@H](CO)NC(=O)C(Cl)Cl)cc1,72.9% (active)
20,c1ccc(COC(c2ccccc2)(c2ccccc2)c2ccccc2)cc1,-0.45%

row,Compound,growth inhibition
1,c1ccc(-c2nc(-c3ccccc3)c(-c3ccccc3)[nH]2)cc1,-0.85%
2,CCC1=C/C(=N/O)C(C)=CC1(C)C(Cl)(Cl)Cl (stereo not given),25.7%
3,COc1ccc(OC)c(Cc2ccc(NC(C)=O)cc2)c1,4.75%
4,CC(=O)Nc1c(Nc2ccc3c(=O)[nH]ccc3c2C)cc[nH]c1=O,22.1%
5,NCCCc1ccc2c(c1)OCO2,42.2%
6,O=CN(Cc1cnccn1)Cc1cnccn1,-2.8%
7,CN(C)CCCNc1ccc2nnn3c4ccc([N+](=O)[O-])cc4c(=O)c1c23,68.8%
8,Clc1ccc2c(c1)[nH]c1c2nc2sccn21,-7.25%
9,O=[N+]([O-])c1ccc(-c2noc(-c3ccccc3)c2C2=NCCN2)cc1,-9.85%
10,CCOC(=O)C(Cc1ccc([N+](=O)[O-])cc1)(Cc1ccc([N+](=O)[O-])cc1)C(=O)OCC,-8.9%
11,O=C(O)c1cccc2cnccc12,-40.6%
12,Nc1c2ccccc2nc2c(C(=O)Nc3ccc(S(N)(=O)=O)cc3)cccc12,16.4%
13,COc1ccc2oc(=O)[nH]c2c1,5.3%
14,CCCC(C)NC(=O)c1ccc(OCC)cc1 (stereo not given),-12.6%
15,CC(=O)CC(=O)C1CCC(C(=O)CC(C)=O)CC1 (stereo not given),-3.7%
16,Cc1nsc2[nH]c(=O)n(Nc3ccc(O)cc3)c(=O)c12,-13.6%
17,CC1(C)C(=O)c2cc3ccc4ccccc4c3cc2C(C)(C)C1(C)C,-1.25%
18,COC(=O)c1cc2c(cc1CC(Cc1ccc3c(c1)CCCC3)C(=O)OC)CCCC2 (stereo not given),-2.1%
19,O=C(O[C@H]1[C@@H]2C=CO[C@@H](OC3OC(CO)C(O)C(O)C3O)[C@@H]2[C@@]2(CO)O[C@@H]12)c1ccc(O)c(O)c1 (stereo not given in full),-20.3%
20,O=P(O)(O)c1ccc(-c2ccc(P(=O)(O)O)cc2)cc1,-4.7%

# Assay: NCI Yeast Anticancer Drug Screen. Data for the mec2-1 strain (AID 157)
# Settings: S. cerevisiae mec2-1 strain, at 50.0 µM, active compounds read high
# How it was run: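 Yeast mec2-1 mutant treated with compound. Readout: growth inhibition vs vehicle controls.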
row,Compound,growth inhibition
1,N#CC(C(=O)/C(=N\Nc1nc(=S)[nH]n1N)C(C#N)c1ccc(Cl)cc1)c1ccc(Cl)cc1 (stereo not given),-10%
2,CCOC(=O)C(CC)C1=CCCCC1 (stereo not given),-48.7%
3,CCn1c(SCC(=O)N/N=C/c2ccccc2)nc2ccccc2c1=O,6.95%
4,Cc1cc2c(cc1N)C(C)(C)CCC2(C)C,-18.2%
5,CS(=O)(=O)Nc1nc2ccccc2c(=O)o1,-21.9%
6,Cc1csc(=NCc2cccnc2)n1C,-9.75%
7,C/C(=N\NC(=S)N1CCCCCC1)c1nccs1,0.25%
8,CC(=O)OCC1OC(n2cnc3c(N)ncnc32)C(O)C1O (stereo not given),-6.45%
9,C/C(=C1\SC(=S)N(C2OC(CO)C(O)C(O)C2O)C1=O)c1ccco1 (stereo not given),-9.3%
10,Clc1ccc(Nc2ncnc3oc(-c4ccccc4)c(-c4ccccc4)c23)cc1,13%
11,N#C/C(=N\NC(=O)c1cccc(C(=O)N/N=C(\C#N)c2ccccc2Cl)n1)c1ccccc1Cl,-10.9%
12,CC[C@@]12CCC(=S)N(CCSc3ccccc3)[C@@H]1c1c(n(S(=O)(=O)c3ccc(OC)cc3)c3ccccc13)CC2,-18.1%
13,CN(C)C1=Nc2ccccc2C(=S)N2CSCC12 (stereo not given),-37.1%
14,c1ccc(N=C(c2ccccc2)c2ccccc2)cc1,-6.65%
15,CCC1(C)N=C(N)Nc2nc3cc(C)c(C)cc3n21 (stereo not given),17.7%
16,Nc1ccc(S(=O)(=O)Nc2ccccn2)cc1,8.55%
17,Nc1ncnc2c1ncn2-c1ccc(N(CCO)CCO)cc1,-12.3%
18,CCN(CC)CCOc1cccc(O)c1,-16.1%
19,CSc1ccc([C@@H](O)[C@H](CO)NC(=O)C(Cl)Cl)cc1,90.2% (active)
20,c1ccc(COC(c2ccccc2)(c2ccccc2)c2ccccc2)cc1,-2.2%

row,Compound,growth inhibition
1,c1ccc(-c2nc(-c3ccccc3)c(-c3ccccc3)[nH]2)cc1,28.1%
2,CCC1=C/C(=N/O)C(C)=CC1(C)C(Cl)(Cl)Cl (stereo not given),7.65%
3,COc1ccc(OC)c(Cc2ccc(NC(C)=O)cc2)c1,-2.15%
4,CC(=O)Nc1c(Nc2ccc3c(=O)[nH]ccc3c2C)cc[nH]c1=O,13.7%
5,NCCCc1ccc2c(c1)OCO2,6.45%
6,O=CN(Cc1cnccn1)Cc1cnccn1,7.3%
7,CN(C)CCCNc1ccc2nnn3c4ccc([N+](=O)[O-])cc4c(=O)c1c23,35%
8,Clc1ccc2c(c1)[nH]c1c2nc2sccn21,-14.7%
9,O=[N+]([O-])c1ccc(-c2noc(-c3ccccc3)c2C2=NCCN2)cc1,-6%
10,CCOC(=O)C(Cc1ccc([N+](=O)[O-])cc1)(Cc1ccc([N+](=O)[O-])cc1)C(=O)OCC,-0.75%
11,O=C(O)c1cccc2cnccc12,-17.6%
12,Nc1c2ccccc2nc2c(C(=O)Nc3ccc(S(N)(=O)=O)cc3)cccc12,-8.9%
13,COc1ccc2oc(=O)[nH]c2c1,-3.95%
14,CCCC(C)NC(=O)c1ccc(OCC)cc1 (stereo not given),-3%
15,CC(=O)CC(=O)C1CCC(C(=O)CC(C)=O)CC1 (stereo not given),6.2%
16,Cc1nsc2[nH]c(=O)n(Nc3ccc(O)cc3)c(=O)c12,1.1%
17,CC1(C)C(=O)c2cc3ccc4ccccc4c3cc2C(C)(C)C1(C)C,-4.25%
18,COC(=O)c1cc2c(cc1CC(Cc1ccc3c(c1)CCCC3)C(=O)OC)CCCC2 (stereo not given),1.35%
19,O=C(O[C@H]1[C@@H]2C=CO[C@@H](OC3OC(CO)C(O)C(O)C3O)[C@@H]2[C@@]2(CO)O[C@@H]12)c1ccc(O)c(O)c1 (stereo not given in full),-40%
20,O=P(O)(O)c1ccc(-c2ccc(P(=O)(O)O)cc2)cc1,2.85%
